Source: PubChem BioAssay (NCI)
Compounds without any hit were thinned out: in the full panel of roughly 79,000, 15% have a hit. A number with no mark means an inactive call. The source made the active and inactive calls. Rule as the data show it: active = growth inhibition above about 70%; inactive = the rest.

Columns and labels:
[1] = NCI Yeast Anticancer Drug Screen. Data for the rad50 strain (AID 155);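 also: 0% = growth of vehicle-only cultures of the same strain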; details: S. cerevisiae rad50 strain growth inhibition; at 50.0 µM; hits give high values
Summary of the method: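 Genetically altered yeast (DNA repair pathway); compound treatment; growth inhibition vs vehicle ctrl.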

[2] = NCI Yeast Anticancer Drug Screen. Data for the mec2-1 strain (AID 157); details: S. cerevisiae mec2-1 strain, at 50.0 µM, hits give high values
Summary of the method: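 mec2-1 yeast strain, carrying an alteration in DNA damage repair or cell cycle control, was exposed to compounds; growth inhibition was measured relative to vehicle-treated controls.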

[3] = NCI Yeast Anticancer Drug Screen. Data for the sgs1 mgt1 strain (AID 161);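 also: 0% = growth of cultures given vehicle only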; details: S. cerevisiae sgs1 mgt1 strain, at 50.0 µM, hits give high values
Summary of the method: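 This yeast growth screen uses a strain with defined DNA-repair lesions; compound-treated growth is compared with vehicle-treated growth.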

[4] = NCI Yeast Anticancer Drug Screen. Data for the cln2 rad14 strain (AID 165);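 also: 0% = growth equal to vehicle treated cultures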; details: S. cerevisiae cln2 rad14 strain, at 50.0 µM, hits give high values
Summary of the method: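 Yeast carrying cln2 and rad14 alterations (cell cycle control and DNA damage repair) were exposed to compounds. Growth inhibition was measured against vehicle-treated controls.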

[5] = NCI Yeast Anticancer Drug Screen. Data for the bub3 strain (AID 167); details: S. cerevisiae bub3 mutant strain, at 50.0 µM, hits give high values
Summary of the method: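 Yeast carrying a defined mutation is treated with each compound, and growth is compared with that of vehicle-exposed cells to give inhibition.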

[6] = NCI Yeast Anticancer Drug Screen. Data for the mlh1 rad18 strain (AID 175); details: S. cerevisiae mlh1 rad18 strain growth inhibition; at 50.0 µM; hits give high values
Summary of the method: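 Growth inhibition of the yeast strain was measured after compound exposure and expressed relative to vehicle-treated controls. The strain carries defined defects in DNA damage repair.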

| Compound | growth inhibition [1] | growth inhibition [2] | growth inhibition [3] | growth inhibition [4] | growth inhibition [5] | growth inhibition [6] |
| --- | --- | --- | --- | --- | --- | --- |
| COC(=O)Oc1ccc(Cl)cc1Cl | -18.1% | -6.05% | 15.9% | -77.4% | -8.25% | 5.7% |
| COC(=O)NC1CC/C=C\CCC1I (stereo unspecified) | 12.8% | 10% | 8.1% | 12.9% | 22.9% | 4.7% |
| Brc1ccccc1C=NC12CC3CC(CC(C3)C1)C2 | -2.55% | -7.5% | 2.25% | -55.1% | -3.45% | -5% |
| CCCn1c(SCC)c2ccccc2c1-c1nc(F)nc(F)n1 | -11.8% | -21.8% | -6.75% | 18.9% | -20.7% | 4.1% |
| C[n+]1c(I)ccc2ccccc21 | 35% | 36.5% | 53.4% | 15% | 15.9% | 36.3% |
| O=c1c2cccnc2[nH]c2ccc3scnc3c12 | -8.85% | -11.3% | -3.75% | 22.2% | -20.1% | 40.7% |
| C=CCNC(=O)CS(=O)(=O)c1ccc(C)cc1 | 0.1% | -10.3% | -0.35% | 15.3% | 3.05% | 10.6% |
| Cc1cccc(CP(Cc2cccc(C)c2)CC2(Cp3c4ccccc4c4ccccc43)COC2)c1 | 18% | -0.8% | 33.4% | 26.9% | 31.6% | 34.5% |
| O=C(NCCCCCCNC(=O)C1CCCNC1)C1CCCNC1 (stereo unspecified) | 19.1% | -11.7% | 13.8% | 15.8% | 15.4% | 12.8% |
| CC1(C)/C(=N\NC(N)=O)C2CCC1C2 (stereo unspecified) | -19.9% | -25.6% | 2.65% | -4.05% | -11.6% | -16.9% |
| BrCCCC1OCCO1 | 93.8% (active) | 53% | 85.8% (active) | 43.5% | 73.4% (active) | 60.2% |
| CC(=O)c1c(C)[nH]c(C(=O)O)c1C | 24.7% | 4.3% | 8.75% | -14.4% | 5.35% | 16.6% |
| COc1ccc(CCc2nccn2C)cc1OC | -69.3% | -54.9% | -34.7% | -16.4% | -7.95% | -32.2% |
| CCOC(=O)/C(C#N)=N\Nc1ccccc1 | -15.5% | 14.6% | -1.7% | -25.3% | -1.85% | -12.9% |
| CC(C)C1c2ccccc2C(=O)C1C(N)=O (stereo unspecified) | -16.9% | -11.4% | -12.8% | -22.6% | -4.55% | -10.4% |
| COc1cccc(N(CCO)C2CCCCC2)c1 | 12.8% | 4.2% | 18.2% | 15.7% | 10.9% | 2% |
| NC(N)=NC(N)=Nc1ccccc1 | -15.9% | 14.8% | -1.8% | -5.9% | 1.15% | 11.6% |
| Cc1cc(Nc2ccc(S(=O)(=O)O)c3cc(S(=O)(=O)O)cc(S(=O)(=O)O)c23)c2ccccc2n1 | -14.1% | 4.3% | 3.2% | -10.9% | 6% | 8.7% |
| Nc1ccc(N=Nc2ccc(OCCN(CCO)CCO)cc2)c(N)n1 | 23.8% | -22.8% | 8.8% | 4.95% | 21.6% | 15.7% |
| CCCNc1nc2c(c(=O)n(C)c(=O)n2C)n1C | -11.2% | 0.1% | 13.7% | -29.7% | 23.1% | 7.9% |
| Cc1ncc(C(N)=O)c(N)n1 | 21% | -2.05% | -11.6% | -42% | -13.6% | 8.3% |

| Compound | growth inhibition [1] | growth inhibition [2] | growth inhibition [3] | growth inhibition [4] | growth inhibition [5] | growth inhibition [6] |
| --- | --- | --- | --- | --- | --- | --- |
| COc1cc(C(C#N)NNc2nc(C)cc(=O)[nH]2)cc(OC)c1OC (stereo unspecified) | -25.6% | -2.75% | -31.1% | -5.35% | -23.9% | -12.9% |
| Cc1ccccc1NC(=O)NC(Oc1ccccc1)(C(F)(F)F)C(F)(F)F | -6.95% | -21.8% | -50.9% | 15.6% | -32.8% | -29.1% |
| O=C(COc1cccc(Cl)c1)Nc1cccc(S(=O)(=O)O)c1 (tested in a mixture with another compound) | 5.15% | -7.65% | -12.8% | -16.6% | 2% | 11.2% |
| CSc1nc(NC2OCC(OC(C)=O)C(OC(C)=O)C2OC(C)=O)c(N=C(C)C(C)=O)c(=O)[nH]1 (stereo unspecified) | -3.9% | 17.7% | 15.2% | 4.95% | 3.05% | 12.8% |
| Cc1ccc(NC(=O)OCC(COc2ccc(Cl)cc2Cl)OC(=O)Nc2ccc(C)cc2)cc1 (stereo unspecified) | -27.8% | -24.9% | -0.55% | 16.1% | 11.2% | 9.05% |
| COC(=O)c1cc(C)ncc1C#N | 0.45% | 1.15% | -4.7% | 0.3% | 2.95% | 8% |
| CCCCN(CCCC)Cc1ccnc(C)c1O | -9.3% | 5.85% | -8.5% | 8.7% | 3.75% | 7.9% |
| COC(=O)Nc1nc2ccc(SC)cc2c(=O)[nH]1 | -9.55% | -5.55% | 3.2% | 6.45% | -17.8% | -29.6% |
| CN(C)CCC(OC(=O)c1ccccc1Cl)c1ccccc1 (stereo unspecified) | -6.9% | 10.1% | 13.7% | 17.2% | 8.75% | 13.1% |
| CCCC(C)(O)C(C)(C)C (stereo unspecified) | 6.85% | 8.65% | 8% | 11.7% | 28.8% | -2.15% |
| NNC1CCN(Cc2ccccc2)CC1 | 2.5% | -16.8% | 0.25% | 22.2% | -1.9% | 14.2% |
| C=Cc1ccccc1N=NC(C(=O)OC)=P(c1ccccc1)(c1ccccc1)c1ccccc1 | -24.2% | 20.9% | -1.2% | -6.75% | -4.05% | -10.9% |
| CC(=O)c1ccc(N=C2c3ccccc3CN2c2ccc(C(C)=O)cc2)cc1 | 11.8% | -13.6% | -6.75% | -10.6% | -5.25% | 4.5% |
| Cc1sc2nc3n(c(=O)c2c1C)N=C(c1ccc(Cl)cc1)CS3 | 6.6% | -11.2% | -6.65% | 9.2% | -0.8% | -16.2% |
| Cc1ccc(N=C(N)N)cc1 | -1.25% | 0.3% | 1.05% | 12.3% | 0.7% | -1.8% |
| O=C(N/N=C(/c1nc2ccc(Cl)cc2[nH]c1=O)C(O)c1ccc(Cl)cc1Cl)c1ccncc1 (stereo unspecified) | 12.5% | 10.2% | -15.5% | -34.6% | -3.6% | 23.1% |
| COc1cc2c(cc1OC)C(CCN)NCC2 (stereo unspecified) | -8.75% | 7.2% | -2.55% | 7.3% | -3.95% | -9.25% |
| COC(=O)c1ccc(OCc2ccc3nc(OC)c(OC)nc3c2)cc1 | -32.1% | -30.4% | -50.1% | 7.35% | -28.9% | -37% |
| C(=NCc1ccccc1)c1ccccc1-c1ccccc1C=NCc1ccccc1 | 98% (active) | 98.7% (active) | 98.8% (active) | 91.8% (active) | 97.2% (active) | 98.1% (active) |
| CCNC1(C(=O)O)CCCCC1 | 1.4% | -2.15% | -1.5% | 9.85% | 2.3% | -0.2% |
